Cy5 interf NS3h – counter-screen for HCV NS3 helicase inhibitors: fluorescence interference; Cy5-dT15 DNA with NS3h; actives lie on both sides; signal over control mean, under 1 quenches; fluorescence interference ratio at 100 µM; actives 6% (n = 16,000); AID 720488;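 active = compound fluorescence over control fluorescence at most 0.8, a quencher, or at least a set upper limit, an enhancer; inactive = ratio between 0.8 and the set upper limit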
NS3h inh CB – blocks HCV NS3 helicase binding to DNA; NS3h Cy5-dT15 DNA binding, fluorescence polarization; inhibition, % at 100 µM; actives 1.6% (n = 16,000);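 active = inhibition above the average over every tested compound plus 3 SD, cut at about 40% in these data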
* marks the source's active call; other numbers are inactive results. This is a sample that favours compounds with a hit; in the whole collection about 6.9% have one here.

SMILES	Cy5 interf NS3h	NS3h inh CB
CCOc1ccccc1N1C(=O)NC(=O)/C(=C/C=C/c2ccco2)C1=O	1.18	42.7*
Cc1ccc(/C(N)=N\OC(=O)c2ccc(C)c([N+](=O)[O-])c2)cc1	1.05	1.3
COc1ccc(N(Cc2ccc(C(=O)NCc3ccccc3OC)cc2)S(=O)(=O)c2ccccc2)cc1	0.691*	20.4
COc1ccc(OC)c(NC(=O)CN(c2cccc([N+](=O)[O-])c2)S(=O)(=O)c2ccccc2)c1	0.667*	19.5
COc1ccc(N(CC(=O)Nc2ccc(C)c(C)c2)S(C)(=O)=O)cc1	1.2*	10.0
CN(C)c1ccc(-c2nc3cc(NC(=O)c4cc5ccccc5o4)ccc3o2)cc1	1.04	2.8
COCCCNC(=O)c1ccc(CN(c2ccccc2)S(C)(=O)=O)cc1	0.792*	7.8
COc1ccccc1NC(=O)c1c(O)c2ccccc2[nH]c1=O	1.12	8.9
CCn1c(C)[n+](CCO)c2cc(Cl)c(Cl)cc21	0.863	1.6
COc1cc(C=C2C(=O)N(C)C(=O)N(C)C2=O)ccc1Oc1ccc([N+](=O)[O-])cn1	0.792*	30.3
CC(=O)Nc1ccc(C(=O)N2CC(C)CC(C)C2)cc1 (stereo not given)	0.687*	4.0
CC(=O)Nc1cccc(Oc2ccc3c(c2)C(=O)N(c2ccccc2)C3=O)c1	0.992	8.2
COc1cc(/C=N\N2CCN(Cc3cccc4ccccc34)CC2)cc(OC)c1O	1.01	13.5
CN(C)c1ccc(NC(=O)c2ccccc2Cl)cc1	1.08	10.0
Cc1nc2sc3c(c2c(=O)[nH]1)CCC3	0.633*	2.2
CC(CNC(=O)c1cccs1)c1ccccc1 (stereo not given)	0.995	-1.6
O=C(Nc1ccc(S(=O)(=O)N2CCCCCC2)cc1)C(F)(F)F	0.766*	14.0
CC(C)(C)CC(C)(C)NC(=O)CSc1nc2ccccc2o1	0.912	6.1
CCOC(=O)Nc1cc([N+](=O)[O-])ccc1Cl	0.985	19.3
CS(=O)(=O)N1CCN(c2ccc([N+](=O)[O-])c(NC3CC3)c2)CC1	0.895	9.7
CCOc1ccc2nc(SCC(=O)Nc3cccc(C)c3)sc2c1	0.614*	3.1
Cc1ccc(/C(N)=N\OC(=O)c2ccc([N+](=O)[O-])cc2)cc1	0.871	30.8
CCCCOc1ccc(NC(=O)CSCC(=O)Nc2ccc3ccccc3c2)cc1	1.05	10.0
COc1ccc(/C(C)=N/N2CCN(Cc3ccc(Cl)cc3)CC2)cc1OC	0.684*	18.6
O=C(NC1CCS(=O)(=O)C1)/C(=C\c1ccc(Br)cc1)NC(=O)c1ccccc1 (stereo not given)	1.26*	8.2
SMILES	Cy5 interf NS3h	NS3h inh CB
Cc1cc(C)cc(NC(=O)c2ccc(C)c([N+](=O)[O-])c2)c1	1.01	-7.3
CSc1nnc(-c2ccc(C)cc2)o1	0.693*	12.3
COc1ccc(-c2nn(-c3ccccc3)cc2/C=C/C(=O)O)cc1	0.997	10.0
O=C(COc1ccc2c(c1)oc(=O)c1ccccc12)c1ccccc1	1.43*	-72.5
CC(C)C(=O)NS(=O)(=O)c1ccc(NC(=O)c2ccccc2Cl)cc1	1.06	0.0
COc1cc(OC)cc(C(=O)O/N=C(/c2ccncc2)c2ccc([N+](=O)[O-])cc2)c1	0.607*	11.5
COc1cc(NS(=O)(=O)c2ccc(NC(=O)c3c(F)cccc3F)cc2)ncn1	1.05	2.1
COCCNC(=O)c1cc2n(n1)C(C(F)(F)F)CC(c1ccc(F)cc1)N2 (stereo not given)	1.03	1.7
C=CCOc1ccc(Cl)cc1/C=C1/SC(=S)NC1=O	1.24*	11.9
CCCc1noc(-c2ccccc2Cl)n1	0.763*	2.2
N#C/C(=C/c1ccc(-c2ccc(C(=O)O)c(Cl)c2)o1)C(=O)Nc1ccccc1	0.978	16.0
O=C(Nc1ccccc1)Nc1ncccn1	0.784*	11.5
Cc1ccc(NC(=O)c2ccc(I)cc2)cc1Cl	1.15	4.5
CC(=O)NC(c1ccc(N(C)C)cc1)c1ccc2cccnc2c1O (stereo not given)	1	6.7
CN(C)c1ccc(C(=O)N2CCN(c3ccc(F)cc3)CC2)cc1	0.75*	8.7
COc1ccc(C2C(=C(O)c3ccc(Cl)cc3)C(=O)C(=O)N2CCCCCC(=O)O)c(OC)c1 (stereo not given)	1.1	13.4
O=C(Nc1ccc(S(=O)(=O)N2CCCCC2)cc1)c1ccc(F)cc1	0.915	8.6
Cc1ccc(N(Cc2ccc(C(=O)NCCSc3ccc(Cl)cc3)cc2)S(C)(=O)=O)cc1C	0.934	0.0
CCOc1ccc(N2C(=O)NC(=O)/C(=C/C=C/c3ccco3)C2=O)cc1	1.01	32.6
COc1ccc(N(CC(=O)Nc2ccc(Cl)cc2C)S(=O)(=O)c2ccc(C)c([N+](=O)[O-])c2)cc1	0.676*	19.5
Cc1c(Cl)c(C(F)(F)F)nn1CC(=O)Nc1ccccc1C(F)(F)F	1.01	1.9
Cc1ccc(C(=O)NC(NC(=S)Nc2ccccc2)C(Cl)(Cl)Cl)cc1 (stereo not given)	0.959	-0.3
CCN(CC)c1ccc(NC(=O)c2ccc3c(c2)OCCO3)cc1	0.934	10.4
COc1ccc(N(CC(=O)Nc2ccc(C)cc2C)S(=O)(=O)c2ccc(C)cc2)cc1	0.983	12.7
CS(=O)(=O)N(CC(=O)N1CCOCC1)c1ccc(Cl)cc1	1.03	1.3
SMILES	Cy5 interf NS3h	NS3h inh CB
COCCN1C(=O)/C(=C\c2ccc(N(C)C)cc2)C(C(=O)OC)=C1C	0.941	10.6
O=C(/C=C\Nc1ccc2c(c1)OCO2)c1ccc(F)cc1	1.07	11.7
COc1ccc(CN2CCN(Cc3cccc(C)c3)CC2)cc1OC	1.09	-8.1
O=C(COc1ccc2c(c1)oc(=O)c1ccccc12)OCc1ccccc1	0.945	-0.6
Cc1cc(C)n(S(=O)(=O)c2ccc3c(c2)C(=O)c2cc(S(=O)(=O)n4nc(C)cc4C)ccc2-3)n1	0.64*	-57.2
CCOc1cc(OCC)cc(C(=O)Nc2cc(C(=O)OC)cc(C(=O)OC)c2)c1	1.02	8.9
CC(C)OC(=O)c1cnn2c(C(F)(F)F)cc(-c3ccc(F)cc3)nc12	0.942	10.3
O=C(NC(=S)Nc1ccc(Cl)c(-c2nc3ccccc3o2)c1)c1ccco1	1.2*	11.0
CCCC(=O)NS(=O)(=O)c1ccc(NC(=O)c2ccccc2Cl)cc1	1.03	-0.7
CCCCOc1ccc(NC(=O)CSc2nnc(-c3cccc(F)c3)n2-c2ccccc2)cc1	1.13	1.8
Cc1ccc(-c2cc(NC(=O)c3ccc(F)cc3)n[nH]2)cc1	1.01	12.9
Cc1ccc(CN2CCN(N=Cc3ccccc3[N+](=O)[O-])CC2)c(C)c1	1.03	13.5
COc1cccc(C=C2C(=O)NC(=S)NC2=O)c1OC	1.07	-10.3
O=CN1CCN(c2nc(-c3ccccc3)c3cc(Br)ccc3n2)CC1	1.03	-10.2
Cc1cccc2sc(NC(=O)c3ccc(S(=O)(=O)N4CCCc5ccccc54)cc3)nc12	1.08	5.9
CCOC(=O)CCc1c(C)nc2cc(-c3cccc(C)c3)[nH]n2c1=O	1.07	18.0
CCOC(=O)C1=C(C)N(CC(C)C)C(=O)/C1=C\c1ccco1	1.05	9.1
CCOC(=O)c1ccccc1NS(=O)(=O)c1ccc(OC)c(OC)c1	0.921	16.1
O=C(COc1ccc(Cl)cc1)Nc1cc([N+](=O)[O-])ccc1F	0.88	9.7
COc1ccc(N(CC(=O)NCCc2ccc(OC)c(OC)c2)S(=O)(=O)c2ccc(OC)c(OC)c2)cc1	1.2*	24.4

Screening data: PubChem BioAssay, Milwaukee Institute for Drug Discovery
